Measured values published in doi:10.1101/2024.03.05.583629.

The sequences below were run against pT7_6His-AlfaTag-HOXD13 (human, UniProt P35453 263-343) (assay: PADIT-seq). Settings: dsDNA, one strand shown.
pT7_6His-AlfaTag-HOXD13, sequence (P35453 263-343): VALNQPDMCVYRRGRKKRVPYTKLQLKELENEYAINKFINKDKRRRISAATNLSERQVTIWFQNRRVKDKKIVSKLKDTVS

Sequence	binding signal
CTCGAGGATATCAAGATCTGGCCTCGGCAAGATAAAAGGAACCTCTAGCTAGCCGACTCACTATAGGGATAATCGCCCTGAGCAAAGACC	0.282 ± 0.0917 log2FC
CTCGAGGATATCAAGATCTGGCCTCGGCCAATGGGCGGGAACCTCTAGCTAGCCGACTCACTATAGGGATAATCGCCCTGAGCAAAGACC	-0.903 ± 0.11 log2FC
CTCGAGGATATCAAGATCTGGCCTCGGCGTTTTAAATGGAACCTCTAGCTAGCCGACTCACTATAGGGATAATCGCCCTGAGCAAAGACC	1.63 ± 0.0846 log2FC
CTCGAGGATATCAAGATCTGGCCTCGGCGTTTTACTCGGAACCTCTAGCTAGCCGACTCACTATAGGGATAATCGCCCTGAGCAAAGACC	0.701 ± 0.0889 log2FC
CTCGAGGATATCAAGATCTGGCCTCGGCTATGTAAAAGGAACCTCTAGCTAGCCGACTCACTATAGGGATAATCGCCCTGAGCAAAGACC	1.05 ± 0.102 log2FC
CTCGAGGATATCAAGATCTGGCCTCGGCTTACCACGCGGAACCTCTAGCTAGCCGACTCACTATAGGGATAATCGCCCTGAGCAAAGACC	-1.03 ± 0.114 log2FC
CTCGAGGATATCAAGATCTGGCCTCGGCATTTTAAGTGGAACCTCTAGCTAGCCGACTCACTATAGGGATAATCGCCCTGAGCAAAGACC	1.18 ± 0.0951 log2FC
CTCGAGGATATCAAGATCTGGCCTCGGCATTTTAAGGGGAACCTCTAGCTAGCCGACTCACTATAGGGATAATCGCCCTGAGCAAAGACC	1.95 ± 0.0802 log2FC
CTCGAGGATATCAAGATCTGGCCTCGGCGTCGTAAAAGGAACCTCTAGCTAGCCGACTCACTATAGGGATAATCGCCCTGAGCAAAGACC	2.57 ± 0.0709 log2FC
CTCGAGGATATCAAGATCTGGCCTCGGCACCCCACGCGGAACCTCTAGCTAGCCGACTCACTATAGGGATAATCGCCCTGAGCAAAGACC	-1.03 ± 0.136 log2FC
